Measurements as given in PubChem BioAssay AID1777 (Sanford-Burnham Center for Chemical Genomics, 2009).
Out of some 280,000 compounds screened, about 50 (0.02%) were called active. Rule as the data show it: active = activation above about 50% (passing the limit was not always enough); inactive = the rest. Many of the other results were omitted from the sample, so actives are more common in it than they were. Measured potencies and affinities stand elsewhere.

Target: Kappa-type opioid receptor (Homo sapiens) (UniProt P41145)
Assay: kappa opioid receptor activators – cell-based, luminescence, uHTS, primary screen (AID 1777)
Details: KOR beta-arrestin recruitment, at 10 µM, hits give high values

Kappa-type opioid receptor (Homo sapiens), sequence (P41145 whole entry, looked up): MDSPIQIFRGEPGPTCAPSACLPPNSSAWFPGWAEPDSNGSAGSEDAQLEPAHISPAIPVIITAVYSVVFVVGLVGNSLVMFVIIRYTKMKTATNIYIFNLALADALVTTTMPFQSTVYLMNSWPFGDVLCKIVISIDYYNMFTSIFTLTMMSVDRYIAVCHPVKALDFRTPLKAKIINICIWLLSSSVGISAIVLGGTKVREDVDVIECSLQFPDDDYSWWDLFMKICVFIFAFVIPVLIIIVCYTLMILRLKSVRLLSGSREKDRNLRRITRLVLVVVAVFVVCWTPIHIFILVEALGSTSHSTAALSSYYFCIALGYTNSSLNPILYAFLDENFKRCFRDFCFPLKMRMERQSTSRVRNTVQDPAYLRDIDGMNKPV

activation, active:
Cc1cc(C)c2cc(CN(Cc3ccc4c(c3)OCO4)Cc3nnnn3Cc3ccco3)c(=O)[nH]c2c1 83.5%
Cn1c(=O)c2c(nc(Oc3ccc4c(c3)OCO4)n2Cc2ccc(F)cc2)n(C)c1=O 67.5%
CCOc1ccc(-n2nnc3c(=O)n(CC(=O)c4ccccc4)cnc32)cc1 52.9%
Oc1cccc(C(O)CNCc2ccc(OCc3ccc(Cl)cc3Cl)cc2)c1 (stereo not given) 103%
CCn1c(=O)c(C2=NS(=O)(=O)c3ccccc3N2)c(O)c2ccccc21 54.2%
CCC(C)(C)N=C(NC#N)Nc1cccnc1 87.5%
O=C(c1cnccn1)N(Cc1cccs1)C1(C(=O)NC2CCCCC2)CCCCC1 64.7%

activation, inactive:
CC(Sc1nnc(COc2ccccc2)n1Cc1ccccc1)C(=O)O (stereo not given) 1.6%
COC(=O)c1ccc(NC(=S)N(Cc2cccnc2)Cc2ccco2)cc1 -0.8%
CCOc1ccccc1NC(=O)CN(C)S(=O)(=O)c1ccc2[nH]c(=O)oc2c1 -1.5%
Cc1ccc(C(=O)NCCN2C3=NC[C@H](C)N3C[C@H]2Cc2ccc(O)cc2)cc1Br 25.2%
CC(C)C[C@H](NC(=O)c1nc[nH]c1C(=O)N[C@@H](CCCCNC(=O)OC(C)(C)C)C(=O)OC(C)(C)C)C(=O)OC(C)(C)C 5.3%
COc1ccc2cc(CN(CC3COCCO3)S(=O)(=O)c3c(C)cc(C)cc3C)c(=O)[nH]c2c1 (stereo not given) -0.5%
OCCNCc1ccc(OCc2ccc(Cl)cc2Cl)cc1 -6.2%
Nc1ccc2nc(SCC(=O)c3ccccc3)sc2c1 -1.7%
Cc1ccccc1NC(=S)N(Cc1cccs1)C1CCCCC1 -6.5%
N#Cc1ccc(-c2ccc(F)cc2)nc1SCC(=O)Nc1sc2c(c1C#N)CCC2 -1%
CCOc1ccccc1NC=C1C(=O)OC(C)(C)OC1=O 4.4%
CCCn1c(-c2cccs2)nc2nc3ccccc3nc21 13.8%
CC(CNC(=O)c1ccc2c(c1)OCO2)c1ccc([N+](=O)[O-])cc1 (stereo not given) -4.6%
Cc1ccc2[nH]c(=O)c(CN(C)C(=O)c3ccccn3)cc2c1 -3.6%
O=c1cc(N2CCN(c3ccccc3)CC2)[nH]c(=O)n1Cc1ccc(F)cc1 -5.2%
Cn1c(=O)oc2cc(S(=O)(=O)N3CCN(c4ccc(F)cc4)CC3)ccc21 -1.1%
Cc1c(NC(=O)c2cccc(S(=O)(=O)N3CCOCC3)c2)c(=O)n(-c2ccccc2)n1C -7.9%
C(=C\c1ccccc1)/CSc1nnc(-c2ccccc2)n1Cc1ccco1 3.8%
CCCCN(Cc1cc2cc(OC)ccc2[nH]c1=O)C(=O)c1ccccn1 40.3%
O=C1C2ON(c3ccccc3)C(c3cccnc3)C2C(=O)N1c1ccccc1 (stereo not given) -3.9%
CC1(C)Cc2c(cnn2-c2cccc(F)c2)C(NC(=O)c2csnn2)C1 (stereo not given) 5.1%
CCC(C)(C(=O)NC1CCCC1)N(Cc1ccco1)C(=O)c1ccc2c(c1)OCO2 (stereo not given) 10.3%
CCC(C)(C(=O)NC1CCCCC1)N(C)C(=O)c1ccccn1 (stereo not given) 1.2%
COc1ccccc1CN(Cc1cc2cc(C)ccc2[nH]c1=O)Cc1nnnn1Cc1ccco1 -3.4%
Cc1ccc(N2C(=O)C(c3c(C)[nH]n(-c4ccccc4)c3=O)(C(F)(F)F)C3=C2CC(C)(C)CC3=O)cc1 (stereo not given) -2.8%
CN(C)/C=C/C(=O)c1ccc(S(=O)(=O)c2ccccc2)cc1 -5%
O=C(c1ccc(=O)[nH]c1)N(Cc1cccs1)C1(C(=O)NC2CCCC2)CCCCC1 5.3%
CCC(C)(C(=O)NC1CCCCC1)N(Cc1ccco1)C(=O)CNC(=O)c1ccccc1 (stereo not given) 1.6%
O=C(c1cnccn1)N(Cc1ccco1)C1(C(=O)NC2CCCC2)CCCCC1 -9%
CCN(C(=O)COC(=O)C1CCN(S(=O)(=O)c2c(Cl)cccc2Cl)CC1)C1CCCCC1 -3.1%
CCOC(=O)CSc1nnc2n(Cc3ccccc3)c(=O)c3c4c(sc3n12)CCC4 -9.3%
OCCCCNCc1ccc(OCc2ccc(Cl)cc2Cl)cc1 3.1%
CN(c1ccccc1C(=O)Nc1ccc(CC#N)cc1)S(=O)(=O)c1ccccc1 2.4%
CC(C)OCCCNC(=O)C(Cc1ccccc1)NS(=O)(=O)c1ccc2c(c1)CCC(=O)N2 (stereo not given) 0.5%
Cc1cc(N/C(=N/S(=O)(=O)c2cc(F)ccc2F)c2ccccc2)n(-c2ccccc2)n1 -1.3%
CCCN(Cc1cc2ccc(C)cc2[nH]c1=O)C(=O)c1ccccn1 46.4%
N#C/C(=C\c1ccc(-c2nc3ccccc3s2)o1)C(N)=O 0.2%
Cc1ccc(C(C)NC(=O)c2cc(C)oc2C)cc1 (stereo not given) 8.6%
CC(=O)NCC(=O)N(Cc1ccco1)C1(C(=O)NC2CCCCC2)CCCCC1 3.8%
CC(=O)Nc1nc(SCC(=O)NCC2CCCO2)[nH]c(=O)c1NC(=O)c1cccs1 (stereo not given) -4.2%
COc1ccc2nc(NC(=O)CCNS(=O)(=O)c3ccc4c(c3)oc(=O)n4C)sc2c1 -3.3%
O=C(CSc1nc2ccc([N+](=O)[O-])cc2[nH]1)c1ccc2ccccc2c1 -0.1%
COc1ccc(OC)c(NC(=O)c2ccc(CSc3ncccn3)cc2)c1 -7.7%
CN(C)/C=C/C(=O)c1cccc(C(F)(F)F)c1 2.5%
O=C(Cc1ccccc1)c1c[nH]c(C(=O)NCCCn2ccnc2)c1 1.2%
COc1ccc(C(=O)CSc2nnc(-c3ccc(C)cc3)o2)cc1 -0.9%
COc1ccc(C[C@H]2CN3C(=NC[C@H]3C)N2CCNC(=O)c2ccc(C)c(Br)c2)cc1 12.5%
O=C(Cc1ccc([N+](=O)[O-])cc1)N/N=C/c1ccccc1F -4.4%
Cn1c(=O)c2c(nc(Oc3ccc4c(c3)OCO4)n2Cc2ccc(Cl)cc2)n(C)c1=O 62.7%
CS(=O)(=O)c1ccc(NCC2CCCO2)c([N+](=O)[O-])c1 (stereo not given) -3.6%
CCOc1ccc(-n2c(=O)c3sccc3n(CC(=O)NCC3CCCO3)c2=O)cc1 (stereo not given) -4.3%
CCCCN(C(=O)c1cc(CC)c(C)s1)c1c(N)n(CC(C)C)c(=O)[nH]c1=O -0.3%
O=C(CCCCCBr)N1CCC(CC2CC(c3ccc(Cl)cc3)=NO2)(C(=O)NCC2CCCCC2)CC1 (stereo not given) -0.1%
CCCn1c(C(CO)Nc2nc(-c3cccc(Br)c3)cs2)nc2ccccc21 (stereo not given) 2.4%
CC(=O)N(Cc1ccco1)C1(C(=O)NC2CCCCC2)CCCCC1 2.1%
Cn1c(=O)c2c(nc(Oc3ccc4c(c3)OCO4)n2Cc2ccc(Br)cc2)n(C)c1=O 9.8%
O=C(c1ccccc1Cl)N(Cc1ccc(Br)cc1)N1C(=O)CCCC1=O -1%
COc1ccccc1NC(=O)CSc1nnc(-c2ccccn2)n1Cc1ccco1 17.1%
O=C(NCC1CCCO1)C1CC(=O)N(c2cccc(Cl)c2)C1 (stereo not given) 5.7%
COc1cc(S(=O)(=O)NC2CCCC2)ccc1-n1cnnn1 -0.2%
CC(=O)Nc1ccc(NC(=O)c2ccc(COc3ccc4c(C)cc(=O)oc4c3)cc2)cc1 0.2%
O=C(CN1C(=O)COc2ccccc21)N(Cc1ccc2c(c1)OCO2)CC1CCCO1 (stereo not given) 72.1%
O=C(c1cnccn1)N(Cc1cccs1)C1(C(=O)NC2CCCC2)CCCCC1 30.1%
C=CCn1c(-c2cccs2)nc2nc3ccccc3nc21 -4.6%
Cn1c(=O)c(=O)n(C)c2cc(S(=O)(=O)N3CCCC3C(=O)NCc3cccs3)ccc21 (stereo not given) 1%
O=C(NCc1cnc2ccccn12)C1CCC(=O)N(Cc2ccccc2F)C1 (stereo not given) -0.5%
COc1ccc(S(=O)(=O)Nc2ccccc2C(=O)Nc2nc(-c3ccc(F)cc3)cs2)cc1OC 15.1%
O=C(c1ccc(Cl)cc1)N(Cc1ccc(Br)cc1)N1C(=O)CCC1=O 1.3%
COc1ccc(OC)c2[nH]c(=O)c(CCNC(=S)NC(C)(C)C)cc12 -9%
Cn1cccc1/C=N/N1CCN(Cc2cccc3ccccc23)CC1 3%
CCOC(=O)N1CCC(N(CCOC)C(=O)Nc2ccc(Cl)c(Cl)c2)CC1 -4.1%
Cc1cc(Nc2ccc(Cl)cc2)n2ncnc2n1 -0.8%
CCN(CC)CCNc1nc(C(F)(F)F)nc2c1nnn2Cc1ccccc1 -3.1%
CC(=O)N1CCC(C(=O)NC2CC(C)(C)Cc3c2cnn3-c2ccc(F)cc2)CC1 (stereo not given) -2.2%
O=C(CSc1nnc(CNC(=O)c2c(F)cccc2F)o1)c1ccccc1 4.5%
Cc1nc(C)c(NC(=O)OC(C)C)cc1NC(=O)OC(C)C -4.7%
O=C(N/N=C/c1c[nH]c2ccc(Br)cc12)c1ccccn1 4.6%
COc1ccc([N+](=O)[O-])cc1NC(=O)COC(=O)c1ccccc1C(=O)c1ccccc1 -5.5%
CCCNC(=O)NC(=O)CSc1nnc(-c2ccncc2)n1CC -1.1%
CC(=O)c1sc(N/N=C\c2ccc(Br)cc2)nc1C 3.5%
CC1=CC(C)(C)N(C)C(=O)N1c1ccc(Cl)cc1 7.6%
Cc1ccccc1NC(=S)N(Cc1cccs1)C1CCCC1 4.8%
Cc1ccc(-n2nnc3c(=O)n(CC(=O)c4ccccc4)cnc32)cc1 4.2%
